Test results reported in PubChem BioAssay AID1159580 (chemical genetic matrix, 2015).
“And” between values parts separate entries of the source, which are not always exact repeats. Identical values can stand only once. The campaign covered roughly 5,500 compounds. About 2,000 (36%) were called active. Another 18% or so got no clear call; they are omitted. Cut-off read from the data, not from the text of the source: active = normalized growth mostly below about 0.91 (no sharp cut-off); inconclusive = no clear call, values can overlap the other calls; inactive = mostly above about 0.92. The list shows a part of the results.

Assay: chemical genetic growth profiling, strain panel (AID 1159580);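 note: tested at 20 µM; growth read once vehicle control cultures reached saturation at 30 °C; 1 = growth at the plate median or of vehicle wells; lower values mean less growth of the strain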
Conditions: growth OD

Measured: normalized growth

CC(=O)N1CCCC1C(=O)O (configuration not stated)
inactive: S. cerevisiae deletion strains, locus YAL013W, strain DEP1, hits give low values 1.01 | S. cerevisiae deletion strains, locus YBR021W, strain FUR4, hits give low values 0.977 | S. cerevisiae deletion strains, locus YBR229C, strain ROT2, hits give low values 1.01 | S. cerevisiae deletion strains, locus YCL029C, strain bik1, hits give low values 1.03 | S. cerevisiae deletion strains, locus YDL035C, strain GPR1, hits give low values 1.02 | S. cerevisiae deletion strains, locus YDL074C, strain BRE1, hits give low values 1.02 | S. cerevisiae deletion strains, locus YDL101C, strain DUN1, hits give low values 1.01 | S. cerevisiae deletion strains, locus YDL134C, strain PPH21, hits give low values 1.01 | S. cerevisiae deletion strains, locus YDL185W, strain tfp1, hits give low values 1.02 | S. cerevisiae deletion strains, locus YDL192W, strain arf1, hits give low values 1.03 | S. cerevisiae deletion strains, locus YDR101C, strain arx1, hits give low values 1.02 | S. cerevisiae deletion strains, locus YDR150W, strain NUM1, hits give low values 1.01 | S. cerevisiae deletion strains, locus YDR162C, strain NBP2, hits give low values 1.01 | S. cerevisiae deletion strains, locus YDR318W, strain mcm21, hits give low values 1.02 | S. cerevisiae deletion strains, locus YDR388W, hits give low values 1.02 | S. cerevisiae deletion strains, locus YDR502C, strain sam2, hits give low values 1.02 | S. cerevisiae deletion strains, locus YEL061C, strain CIN8, hits give low values 1.01 | S. cerevisiae deletion strains, locus YER110C, hits give low values 1.03 | S. cerevisiae deletion strains, locus YER155C, strain BEM2, hits give low values 1 | S. cerevisiae deletion strains, locus YER167W, strain BCK2, hits give low values 1.01 | S. cerevisiae deletion strains, locus YGL078C, strain dbp3, hits give low values 1.02 | S. cerevisiae deletion strains, locus YGL086W, strain mad1, hits give low values 1.01 | S. cerevisiae deletion strains, locus YGL248W, strain PDE1, hits give low values 1.01 | S. cerevisiae deletion strains, locus YGR078C, strain PAC10, hits give low values 1 | S. cerevisiae deletion strains, locus YGR135W, strain pre9, hits give low values 1.02 | S. cerevisiae deletion strains, locus YGR229C, strain SMI1, hits give low values 0.99 | S. cerevisiae deletion strains, locus YGR252W, strain gcn5, hits give low values 1.03 | S. cerevisiae deletion strains, locus YHR030C, strain SLT2, hits give low values 1.01 and 0.953 | S. cerevisiae deletion strains, locus YHR079C, strain IRE1 (second series), hits give low values 1.02 | S. cerevisiae deletion strains, locus YHR079C, strain IRE1, hits give low values 0.975 | S. cerevisiae deletion strains, locus YHR094C, strain hxt1, hits give low values 1.02 | S. cerevisiae deletion strains, locus YHR129C, strain ARP1, hits give low values 1.01 | S. cerevisiae deletion strains, locus YHR200W, strain rpn10, hits give low values 1.03 | S. cerevisiae deletion strains, locus YIL066C, strain RNR3, hits give low values 1.02 | S. cerevisiae deletion strains, locus YIL073C, strain SPO22, hits give low values 1.08 | S. cerevisiae deletion strains, locus YIL125W, strain kgd1, hits give low values 1.02 | S. cerevisiae deletion strains, locus YIR030C, strain dcg1, hits give low values 1.02 | S. cerevisiae deletion strains, locus YJL095W, strain BCK1, hits give low values 1.01 and 0.981 | S. cerevisiae deletion strains, locus YJL134W, strain LCB3, hits give low values 1.01 | S. cerevisiae deletion strains, locus YJL168C, strain set2, hits give low values 1.02 | S. cerevisiae deletion strains, locus YJL187C, strain SWE1 (second series), hits give low values 1.02 | S. cerevisiae deletion strains, locus YJR043C, strain POL32, hits give low values 0.995 | S. cerevisiae deletion strains, locus YJR066W, strain TOR1, hits give low values 0.872 | S. cerevisiae deletion strains, locus YJR075W, strain HOC1, hits give low values 1 | S. cerevisiae deletion strains, locus YKL009W, strain mrt4, hits give low values 1.02 | S. cerevisiae deletion strains, locus YKL068W, hits give low values 1.03 | S. cerevisiae deletion strains, locus YKL085W, strain MDH1 (second series), hits give low values 1.01 | S. cerevisiae deletion strains, locus YKL085W, strain MDH1, hits give low values 1.01 | S. cerevisiae deletion strains, locus YKL190W, strain CNB1, hits give low values 1.01 | S. cerevisiae deletion strains, locus YKR001C, strain vps1, hits give low values 1.02 | S. cerevisiae deletion strains, locus YLR039C, strain RIC1, hits give low values 1.03 | S. cerevisiae deletion strains, locus YLR058C, strain SHM2, hits give low values 1.01 | S. cerevisiae deletion strains, locus YLR102C, strain apc9, hits give low values 1.02 | S. cerevisiae deletion strains, locus YLR113W, strain HOG1, hits give low values 1.01 | S. cerevisiae deletion strains, locus YLR262C, strain YPT6, hits give low values 1.05 | S. cerevisiae deletion strains, locus YLR268W, strain sec22, hits give low values 1.03 | S. cerevisiae deletion strains, locus YLR330W, strain CHS5, hits give low values 1.01 | S. cerevisiae deletion strains, locus YLR342W, strain FKS1 (second series), hits give low values 0.987 | S. cerevisiae deletion strains, locus YLR371W, strain rom2, hits give low values 1.01 | S. cerevisiae deletion strains, locus YLR418C, strain cdc73, hits give low values 1.04 | S. cerevisiae deletion strains, locus YML016C, strain PPZ1, hits give low values 1.01 | S. cerevisiae deletion strains, locus YML032C, strain rad52, hits give low values 1.02 | S. cerevisiae deletion strains, locus YML124C, strain tub3, hits give low values 1.03 | S. cerevisiae deletion strains, locus YMR078C, strain ctf18, hits give low values 1.04 | S. cerevisiae deletion strains, locus YMR223W, strain ubp8, hits give low values 1.01 | S. cerevisiae deletion strains, locus YMR263W, strain SAP30, hits give low values 1 | S. cerevisiae deletion strains, locus YMR307W, strain GAS1, hits give low values 0.996 | S. cerevisiae deletion strains, locus YNL067W, strain RPL9B, hits give low values 1 | S. cerevisiae deletion strains, locus YNL128W, strain TEP1, hits give low values 1.01 | S. cerevisiae deletion strains, locus YNL153C, strain GIM3, hits give low values 1 | S. cerevisiae deletion strains, locus YNL183C, strain NPR1, hits give low values 0.883 | S. cerevisiae deletion strains, locus YNL233W, strain BNI4, hits give low values 1.01 | S. cerevisiae deletion strains, locus YNL250W, strain rad50, hits give low values 1.02 | S. cerevisiae deletion strains, locus YNL271C, strain bni1, hits give low values 1.03 | S. cerevisiae deletion strains, locus YNL298W, strain CLA4, hits give low values 1.04 | S. cerevisiae deletion strains, locus YNL307C, strain MCK1, hits give low values 1.03 | S. cerevisiae deletion strains, locus YNL322C, strain KRE1, hits give low values 1.01 | S. cerevisiae deletion strains, locus YNR052C, strain pop2, hits give low values 1.03 | S. cerevisiae deletion strains, locus YOL006C, strain TOP1, hits give low values 1.03 | S. cerevisiae deletion strains, locus YOL012C, strain htz1 1.51 | S. cerevisiae deletion strains, locus YOL147C, strain pex11, hits give low values 1.02 | S. cerevisiae deletion strains, locus YOR061W, strain CKA2, hits give low values 1.01 | S. cerevisiae deletion strains, locus YOR069W, strain VPS5, hits give low values 1 | S. cerevisiae deletion strains, locus YOR136W, strain idh2, hits give low values 1.02 | S. cerevisiae deletion strains, locus YOR144C, strain elg1, hits give low values 1.02 | S. cerevisiae deletion strains, locus YOR184W, strain ser1, hits give low values 1.03 | S. cerevisiae deletion strains, locus YOR231W, strain MKK1, hits give low values 0.979 | S. cerevisiae deletion strains, locus YOR316C, strain cot1, hits give low values 1.02 | S. cerevisiae deletion strains, locus YPL055C, strain LGE1, hits give low values 1 | S. cerevisiae deletion strains, locus YPL241C, strain CIN2, hits give low values 1.01 | S. cerevisiae deletion strains, locus YPL256C, strain CLN2, hits give low values 0.941 | S. cerevisiae deletion strains, locus YPR119W, strain clb2, hits give low values 1.02 | S. cerevisiae deletion strains, locus YPR141C, strain kar3, hits give low values 1.03 | S. cerevisiae deletion strains, locus YPR163C, strain tif3, hits give low values 1.02 | S. cerevisiae deletion strains, locus YPR167C, strain met16, hits give low values 1.01 | S. cerevisiae deletion strains, strain wtn01, hits give low values 1.02 | S. cerevisiae strains, strain wild type, hits give low values 1
